# Assay results reported in PubChem BioAssay (Tox21).
# Several values for one entry are separate records, joined by “and”; a condition that tells them apart may be missing. Identical values can stand only once. Some compounds were tested as several samples or in several runs, with calls that do not always agree. Activity calls are given as the source filed them. Entries that show only a call come without a potency. Unless noted, calls follow the shape of the dose curve; as a rule, active = well fitted curve in the direction sought with a large enough effect in the repeat runs; inconclusive = weak or mixed curves; inactive = no such curve, though single readings can be large; an effect the other way counts as inactive or inconclusive.
# Assays:
# [1] = qHTS assay to identify small molecule antagonists of the glucocorticoid receptor (GR) signaling pathway - cell viability counter screen (AID 720693); also: nearly all actives have a fitted effect of over 55% in size; also: potency is read from the fitted curve at half-maximal effect
# [2] = qHTS assay for identifying genotoxic compounds that show differential cytotoxicity against isogenic chicken DT40 cell lines with known DNA damage response pathways - Rev3 mutant cell line (AID 743014); also: nearly all actives have a fitted effect of over 55% in size; also: potency is read from the fitted curve at half-maximal effect
# [3] = qHTS assay for identifying genotoxic compounds that show differential cytotoxicity against isogenic chicken DT40 cell lines with known DNA damage response pathways - Rad54/Ku70 mutant cell line (AID 743015); also: nearly all actives have a fitted effect of over 60% in size; also: potency is read from the fitted curve at half-maximal effect
# [4] = qHTS assay to identify small molecule antagonists of the androgen receptor (AR) signaling pathway - cell viability counter screen (AID 743033; also: nearly all actives have a fitted effect of over 45% in size; also: potency is read from the fitted curve at half-maximal effect)
# [5] = qHTS assay to identify small molecule antagonists of the androgen receptor (AR) signaling pathway using the MDA cell line - cell viability counter screen (AID 743041; also: nearly all actives have a fitted effect of over 45% in size; also: potency is read from the fitted curve at half-maximal effect)
# Procedure, shortened: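 In this qHTS counter assay, fluorescence intensity after CellTiter-Fluor addition indicated viability of MDA-kb2 AR-luc cells given compounds and R1881 for 16 h at 37C.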
# [6] = qHTS assay to identify small molecule antagonists of the thyroid receptor (TR) signaling pathway - cell viability counter screen (AID 743064); also: nearly all actives have a fitted effect of over 50% in size; also: potency is read from the fitted curve at half-maximal effect
# Procedure, shortened: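 In rat pituitary GH3.TRE-Luc reporter cells co-exposed to compound and 1 nM T3 for 23.5 h, cytotoxicity was assessed with CellTiter-Fluor in the same wells, read by fluorescence.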
# [7] = system: thyroid hormone receptor (rat, GH3 cells); experiment: qHTS assay to identify small molecule agonists of the thyroid receptor (TR) signaling pathway (AID 743066; calls by dose curve)
# [8] = biological target: Estrogen receptor (Homo sapiens) (UniProt P03372); experiment: qHTS assay to identify small molecule antagonists of the estrogen receptor alpha (ER-alpha) signaling pathway (AID 743069; active = well fitted curve in the direction sought with a large enough effect in the signal ratio in the repeat runs, not every such curve was filed as active; inconclusive = weak or mixed curves, or effect the other way; inactive = no such curve, though single readings can be large or run the other way; the % refers to the signal ratio; also: potency is read from the fitted curve at half-maximal effect)
# Chain of Estrogen receptor (Homo sapiens) (P03372 whole entry, looked up): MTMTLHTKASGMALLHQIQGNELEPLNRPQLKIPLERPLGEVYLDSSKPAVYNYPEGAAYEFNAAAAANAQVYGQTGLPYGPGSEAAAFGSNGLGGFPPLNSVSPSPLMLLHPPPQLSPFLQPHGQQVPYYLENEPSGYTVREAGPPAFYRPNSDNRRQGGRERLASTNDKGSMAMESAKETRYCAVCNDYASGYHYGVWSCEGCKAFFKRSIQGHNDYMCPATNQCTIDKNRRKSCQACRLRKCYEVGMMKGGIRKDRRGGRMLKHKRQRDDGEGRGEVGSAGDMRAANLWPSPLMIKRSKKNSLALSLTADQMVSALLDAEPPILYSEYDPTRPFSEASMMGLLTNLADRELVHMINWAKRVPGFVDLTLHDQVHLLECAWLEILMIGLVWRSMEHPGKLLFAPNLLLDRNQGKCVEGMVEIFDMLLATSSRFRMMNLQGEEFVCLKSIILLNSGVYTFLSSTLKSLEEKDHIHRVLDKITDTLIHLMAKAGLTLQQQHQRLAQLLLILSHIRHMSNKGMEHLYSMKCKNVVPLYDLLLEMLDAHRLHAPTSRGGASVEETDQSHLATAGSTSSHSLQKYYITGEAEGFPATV
# Procedure, shortened: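 A 17beta-estradiol challenge was applied right after compound transfer to ER-alpha-UAS-bla HEK293 cells previously kept in charcoal-stripped serum. Plates stood 18 hr at 37C and 5% CO2; fluorescence was read following 2 hr FRET substrate loading at room temperature.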
# [9] = qHTS assay to identify small molecule antagonists of the estrogen receptor alpha (ER-alpha) signaling pathway - cell viability counter screen (AID 743074; calls by dose curve;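 also: HEK293 cells carrying ER-alpha-UAS-bla reporter stimulated with 17beta-estradiol; nearly all actives have a fitted effect of over 45% in size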; also: potency is read from the fitted curve at half-maximal effect)
# [10] = biological target: Estrogen receptor (Homo sapiens) (UniProt P03372); experiment: qHTS assay to identify small molecule agonists of the estrogen receptor alpha (ER-alpha) signaling pathway (AID 743075; calls by dose curve;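 also: HEK293 GripTite cells with ER-alpha and UAS-driven beta-lactamase reporter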; also: potency is read from the fitted curve at half-maximal effect); details: HEK293 ER-alpha-UAS-bla, beta-lactamase FRET ratio, 18 h; activation: at 70.1 µM (top of the series)
# [11] = qHTS assay to identify small molecule antagonists of the estrogen receptor alpha (ER-alpha) signaling pathway using the BG1 cell line (AID 743080; calls by dose curve;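 also: BG1 cells stimulated with 17beta-estradiol alongside compound; nearly all actives have a fitted effect of over 25% in size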; also: potency is read from the fitted curve at half-maximal effect)
# Procedure, shortened: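 BG1-Luc-4E2 cells (endogenous full-length ER-alpha, 4xERE luciferase) hormone-starved 5 days in charcoal-stripped FBS, plated 4,000/well for 24 h, then compound plus 17beta-estradiol for 21.5 h at 37 C; ONE-Glo luminescence read.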
# [12] = qHTS assay to identify small molecule antagonists of the estrogen receptor alpha (ER-alpha) signaling pathway using the BG1 cell line - cell viability counter screen (AID 743081);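 also: compound given together with 17beta-estradiol as the ER stimulus; nearly all actives have a fitted effect of over 45% in size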; also: potency is read from the fitted curve at half-maximal effect
# Aromatase (Homo sapiens) = Aromatase (Homo sapiens) (UniProt P11511); experiment: qHTS assay to identify aromatase inhibitors (AID 743083); also: nearly all actives have a fitted effect of over 55% in size; also: potency is read from the fitted curve at half-maximal effect
# Chain of Aromatase (Homo sapiens) (P11511 whole entry, looked up): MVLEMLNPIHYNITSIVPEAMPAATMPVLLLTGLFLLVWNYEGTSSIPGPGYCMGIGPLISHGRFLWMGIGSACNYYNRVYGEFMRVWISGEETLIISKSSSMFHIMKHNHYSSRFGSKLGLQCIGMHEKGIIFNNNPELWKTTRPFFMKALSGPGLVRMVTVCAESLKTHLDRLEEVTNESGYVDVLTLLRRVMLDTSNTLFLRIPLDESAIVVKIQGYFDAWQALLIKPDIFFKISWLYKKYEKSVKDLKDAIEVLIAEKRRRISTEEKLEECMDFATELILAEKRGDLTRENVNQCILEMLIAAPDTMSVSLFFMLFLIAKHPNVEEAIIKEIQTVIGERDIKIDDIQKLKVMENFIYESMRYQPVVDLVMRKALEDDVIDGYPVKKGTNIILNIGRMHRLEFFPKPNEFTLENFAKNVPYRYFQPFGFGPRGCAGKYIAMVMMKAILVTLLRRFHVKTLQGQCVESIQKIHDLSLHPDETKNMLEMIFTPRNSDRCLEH
# [13] = qHTS assay to identify aromatase inhibitors - cell viability counter screen (AID 743084);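 also: cells stimulated with testosterone during compound exposure; nearly all actives have a fitted effect of over 55% in size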; also: potency is read from the fitted curve at half-maximal effect
# [14] = qHTS assay for identifying genotoxic compounds that show differential cytotoxicity against isogenic chicken DT40 cell lines with known DNA damage response pathways - wild type cell line (AID 743012); also: nearly all actives have a fitted effect of over 60% in size; also: potency is read from the fitted curve at half-maximal effect
# Procedure, shortened: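 Viability of DNA repair-proficient chicken DT40 cells was assessed by CellTiter-Glo luminescence following 40 h compound exposure at 37 C/5% CO2.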
# [15] = qHTS assay to identify small molecule antagonists of the thyroid receptor (TR) signaling pathway (AID 743065); also: nearly all actives have a fitted effect of over 55% in size; also: potency is read from the fitted curve at half-maximal effect
# Procedure, shortened: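 GH3.TRE-Luc rat pituitary cells carrying two TR response elements driving luciferase were plated for 4 h, given compound plus 1 nM T3 (final), and incubated 23.5 h at 37 C. ONE-Glo luminescence measured reporter inhibition; CellTiter-Fluor fluorescence tracked cytotoxicity.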
# [16] = biological target: Estrogen receptor (Homo sapiens) (UniProt P03372); experiment: qHTS assay to identify small molecule agonists of the estrogen receptor alpha (ER-alpha) signaling pathway using the BG1 cell line (AID 743079); details: BG1Luc4E2 cells, ERE-luciferase agonist, 22 h; for activation: at 70.3 µM (top of the series); also: potency is read from the fitted curve at half-maximal effect; as to all read-outs here: nearly all actives have a fitted effect of over 20% in size
# [17] = biological target: Androgen receptor (Homo sapiens) (UniProt P10275); experiment: qHTS assay to identify small molecule agonists of the androgen receptor (AR) signaling pathway using the MDA cell line (AID 743040; also: nearly all actives have a fitted effect of over 20% in size)
# Chain of Androgen receptor (Homo sapiens) (P10275 whole entry, looked up): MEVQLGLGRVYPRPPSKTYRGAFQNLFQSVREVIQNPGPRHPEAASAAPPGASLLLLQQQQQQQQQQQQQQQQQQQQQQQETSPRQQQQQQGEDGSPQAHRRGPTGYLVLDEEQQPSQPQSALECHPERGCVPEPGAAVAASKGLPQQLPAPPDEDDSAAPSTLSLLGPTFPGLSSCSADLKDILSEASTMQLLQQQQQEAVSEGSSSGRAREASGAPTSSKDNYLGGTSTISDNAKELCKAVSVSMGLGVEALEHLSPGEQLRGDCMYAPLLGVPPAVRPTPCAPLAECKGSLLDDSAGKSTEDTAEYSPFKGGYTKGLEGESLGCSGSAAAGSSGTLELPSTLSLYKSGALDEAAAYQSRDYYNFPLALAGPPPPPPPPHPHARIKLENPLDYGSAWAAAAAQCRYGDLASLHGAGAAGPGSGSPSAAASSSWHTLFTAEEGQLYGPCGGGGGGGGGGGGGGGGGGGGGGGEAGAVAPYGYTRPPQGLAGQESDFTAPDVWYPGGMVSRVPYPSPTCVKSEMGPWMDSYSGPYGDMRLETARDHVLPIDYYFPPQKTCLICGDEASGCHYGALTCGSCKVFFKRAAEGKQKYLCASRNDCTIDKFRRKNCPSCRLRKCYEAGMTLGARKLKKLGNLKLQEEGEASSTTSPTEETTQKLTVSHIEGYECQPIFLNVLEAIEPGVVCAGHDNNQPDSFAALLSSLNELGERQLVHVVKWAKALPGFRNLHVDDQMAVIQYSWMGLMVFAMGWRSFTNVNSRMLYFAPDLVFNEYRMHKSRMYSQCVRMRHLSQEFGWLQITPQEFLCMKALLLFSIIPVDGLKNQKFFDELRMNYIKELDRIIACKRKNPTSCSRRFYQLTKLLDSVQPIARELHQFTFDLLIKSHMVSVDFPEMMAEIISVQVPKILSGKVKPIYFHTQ
# Procedure, shortened: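 Cell-based luciferase reporter: MDA-kb2, MMTV promoter (AR + GR response elements). 16 h compound exposure at 37C; ONE-Glo, 30 min RT, luminescence.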
# [18] = biological target: Androgen receptor (Homo sapiens) (UniProt P10275); experiment: qHTS assay to identify small molecule antagonists of the androgen receptor (AR) signaling pathway using the MDA cell line (AID 743042)
# Procedure, shortened: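 MDA-kb2 cells (human breast carcinoma, stably carrying an MMTV-luciferase reporter responsive to AR and GR) were plated at 3,000 cells/well and preincubated 5 hr at 37C, then given compound plus R1881 agonist for 16 h. ONE-Glo luminescence was read.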
# [19] = biological target: Androgen receptor (Homo sapiens) (UniProt P10275); experiment: qHTS assay to identify small molecule antagonists of the androgen receptor (AR) signaling pathway (AID 743035; active = well fitted inhibition curve with a large enough effect in the signal ratio in the repeat runs, not every such curve was filed as active; inconclusive = weak or mixed curves, or effect the other way; inactive = no such curve, though single readings can be large or run the other way; the % refers to the signal ratio; also: potency is read from the fitted curve at half-maximal effect)
# Procedure, shortened: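 Reporter HEK293 cells were exposed to compounds and R1881 overnight (16 h, 37C); beta-lactamase activity was then quantified by FRET fluorescence.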
smiles,measurement,setting,value
Cc1ccc(-n2nc(C(C)(C)C)cc2NC(=O)Nc2ccc(OCCN3CCOCC3)c3ccccc23)cc1,Potency,[1],inactive
same,Potency,[2],26.6 µM (active)
same,Potency,[3],26.6 µM (active)
same,Potency,[4],inactive
same,Potency,[5],inactive
same,Potency,[6],inactive
same,Potency,[7],inactive
same,Potency,[8],13.4 µM [inconclusive] (active)
same,Potency,[9],inactive
same,Potency,[10],inactive
same,Potency,[11],inactive
same,Potency,[12],inactive
same,Potency,Aromatase (Homo sapiens),inactive
same,Potency,[13],inactive
O=C(N/N=C/c1ccccc1O)c1ccncc1,Potency,[1],inactive
same,Potency,[14],4.22 µM (active)
same,Potency,[3],5.96 µM (active)
same,Potency,[5],inactive
same,Potency,[15],29.8 µM (active)
same,Potency,[9],inactive
same,Potency,[11],18.8 µM (active)
same,Potency,[12],inactive
same,Potency,Aromatase (Homo sapiens),5.96 µM (active)
O=[N+]([O-])c1cc([N+](=O)[O-])c2ccc(S(=O)(=O)O)cc2c1O,Potency,[1],inactive
same,Potency,[14],inactive
same,Potency,[3],inactive
same,Potency,[4],inactive
same,Potency,[9],inactive
same,Potency,[12],54.2 µM (active)
CNCc1cc(F)ccc1Oc1ccc(Cl)c(Cl)c1,Potency,[1],inactive
same,Potency,[14],13.7 µM (active)
same,Potency,[6],30.6 µM (active)
same,Potency,[15],30.6 µM (active)
same,Potency,[9],inactive
same,Potency,[10],inactive
same,Potency,[12],inactive
same,Potency,[13],inactive
O=C1Cc2cc(CCN3CCN(c4nsc5ccccc45)CC3)c(Cl)cc2N1,Potency,[1],inactive
same,Potency,[2],33.5 µM (active) and 26.6 µM (active)
same,Potency,[3],18.8 µM (active) and 9.44 µM (active)
same,Potency,[4],inactive
same,Potency,[5],inactive
same,Potency,[6],inactive and 16.8 µM (active)
same,Potency,[9],inactive
same,Potency,[10],inactive
same,activation,[16],1.77% (inactive) and -23.7% (inactive)
same,Potency,[11],inactive
same,Potency,[12],inactive
same,Potency,Aromatase (Homo sapiens),inactive
same,Potency,[13],inactive and 26.6 µM (active)
Cc1cc(CCN2CCN(c3nsc4ccccc34)CC2)cc2c1NC(=O)CC2(C)C,Potency,[1],49 µM (active)
same,Potency,[14],3.06 µM (active)
same,Potency,[4],13.8 µM (active)
same,Potency,[17],inactive
same,Potency,[5],48.6 µM (active)
same,Potency,[18],15.4 µM (active)
same,Potency,[6],43.3 µM (active)
same,Potency,[15],27.3 µM (active)
same,Potency,[9],27.5 µM (active)
same,Potency,[10],inactive
same,Potency,[12],54.5 µM (active)
same,Potency,Aromatase (Homo sapiens),24.3 µM (active)
same,Potency,[13],24.3 µM (active)
C[n+]1ccn(Cc2ccccc2)c1,Potency,[1],inactive
same,Potency,[14],inactive
same,Potency,[4],inactive
same,Potency,[6],inactive
same,Potency,[15],inactive
same,Potency,[7],inactive
same,Potency,[8],inactive
same,Potency,[10],inactive
same,Potency,[12],inactive
same,Potency,Aromatase (Homo sapiens),inactive
CCCCN1C(=O)[C@@H]([C@H](O)C2CCCCC2)NC(=O)C12CCN(Cc1ccc(Oc3ccc(C(=O)O)cc3)cc1)CC2,Potency,[1],inactive
same,Potency,[14],61.1 µM (active)
same,Potency,[5],inactive
same,Potency,[15],61.1 µM (active)
same,Potency,[8],inactive
same,Potency,[9],inactive
same,Potency,[10],inactive
same,Potency,[12],inactive
same,Potency,Aromatase (Homo sapiens),inactive
same,Potency,[13],inactive
C=CC(=O)OCC(CO)(COC(=O)C=C)COC(=O)C=C,Potency,[1],6.19 µM (active) and 11 µM (active)
same,Potency,[2],1.22 µM (active) and 2.43 µM (active)
same,Potency,[3],1.37 µM (active) and 1.72 µM (active)
same,Potency,[4],6.94 µM (active) and 11 µM (active)
same,Potency,[19],3.9 µM (active) and 4.9 µM (active)
same,Potency,[17],inactive
same,Potency,[5],17.3 µM (active) and 27.3 µM (active)
same,Potency,[18],2.18 µM (active) and 3.86 µM (active)
same,Potency,[6],2.44 µM (active) and 2.17 µM (active)
same,Potency,[15],1.73 µM (active) and 1.72 µM (active)
same,Potency,[7],inactive
same,Potency,[9],39 µM (active) and 49 µM (active)
same,Potency,[10],13.9 µM [inconclusive] (active) and 12.3 µM [inconclusive] (active)
same,Potency,[12],27.4 µM (active) and 27.3 µM (active)
same,Potency,Aromatase (Homo sapiens),2.74 µM (active) and 5.45 µM (active)
same,Potency,[13],2.18 µM (active) and 4.86 µM (active)
Nc1c2ccccc2nc2ccccc12,Potency,[1],16.9 µM (active) and 15.3 µM (active)
same,Potency,[14],2.11 µM (active) and 4.27 µM (active)
same,Potency,[7],inactive
same,Potency,[9],inactive
same,Potency,[16],11.9 µM (active) and 677 nM (active)
same,Potency,Aromatase (Homo sapiens),18.8 µM (active) and 6.03 µM (active)
CCOc1ccc2nc3cc(N)ccc3c(N)c2c1,Potency,[1],inactive
same,Potency,[2],26.6 µM (active)
same,Potency,[3],26.6 µM (active)
same,Potency,[4],inactive
same,Potency,[5],inactive
same,Potency,[7],inactive
same,Potency,[8],inactive
same,Potency,[9],inactive
same,activation,[16],-22.3% (inactive)
O=C1c2ccccc2Cc2ccccc21,Potency,[1],inactive
same,Potency,[2],inactive
same,Potency,[4],inactive
same,Potency,[5],inactive
same,Potency,[6],5.49 µM (active)
same,Potency,[15],inactive
same,Potency,[7],inactive
same,Potency,[9],inactive
same,Potency,[16],7.75 µM (active)
same,Potency,Aromatase (Homo sapiens),inactive
NC(=NCCCCCCN=C(N)/N=C(\N)Nc1ccc(Cl)cc1)/N=C(\N)Nc1ccc(Cl)cc1,Potency,[1],21.3 µM (active) [middle of 5 runs]
same,Potency,[2],15.3 µM (active) [middle of 5 runs]
same,Potency,[3],17.1 µM (active) [middle of 5 runs]
same,Potency,[5],inactive
same,Potency,[6],8.56 µM (active) [middle of 5 runs]
same,Potency,[15],6.06 µM (active) [middle of 5 runs]
same,Potency,[7],inactive
same,Potency,[9],25 µM (active) [middle of 4 runs]
same,Potency,[12],inactive and 68.2 µM (active)
same,Potency,Aromatase (Homo sapiens),24.1 µM (active) [middle of 4 runs]
NC(=O)NS(=O)(=O)c1ccc(N)cc1,Potency,[1],inactive
same,Potency,[3],inactive
same,Potency,[5],inactive
same,Potency,[6],inactive
same,Potency,[15],inactive
same,Potency,[7],inactive
same,Potency,[8],inactive
same,Potency,[9],inactive
same,Potency,[10],inactive
same,Potency,[11],inactive
same,Potency,Aromatase (Homo sapiens),inactive
same,Potency,[13],inactive
CCCCCOC(=O)CCCC,Potency,[1],inactive
same,Potency,[2],inactive
same,Potency,[3],inactive
same,Potency,[4],inactive
same,Potency,[5],inactive
same,Potency,[15],inactive
same,Potency,[7],inactive
same,Potency,[8],inactive
same,Potency,[9],inactive
same,Potency,[10],inactive
same,activation,[16],-1.52% (inactive)
same,Potency,[11],inactive
same,Potency,[12],inactive
same,Potency,Aromatase (Homo sapiens),inactive
same,Potency,[13],inactive
CCCCCCCCOC(=O)c1ccc(O)cc1,Potency,[1],inactive
same,Potency,[2],60.9 µM (active)
same,Potency,[3],60.9 µM (active)
same,Potency,[4],inactive
same,Potency,[6],61.1 µM (active)
same,Potency,[7],inactive
same,Potency,[9],inactive
same,Potency,[10],61.4 µM [inconclusive] (active) and 43.7 µM [activator] (active)
same,Potency,[16],7.67 µM (active) and 17.2 µM (active)
same,Potency,[11],inactive
same,Potency,[12],inactive
same,Potency,Aromatase (Homo sapiens),21.6 µM (active) and 54.5 µM (active)
